Where “and” joins values, the source holds several entries; their conditions need not be identical. Equal values may be shown once. Inconclusive results are not listed. A call without a number means that no potency is given here. A number with no mark means an inactive call. Calls of active or inactive are those of the source. Calls follow the shape of the dose curve; as a rule, active = well fitted inhibition curve with a large enough effect; inconclusive = small, poorly fitted or top-dose-only effect; inactive = flat fitted curve, though single readings scatter.
Key:
[1] = tested on: SC27B; test: qHTS profiling for inhibitors of Plasmodium falciparum proliferation (AID 504749); also: potency is read from the fitted curve at half-maximal effect; conditions: P. falciparum in erythrocytes, SYBR Green DNA, 72 h; series mostly up to 28.7 µM
Method in brief: (§1)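 P. falciparum-infected erythrocytes (0.3% parasitemia, 2.5% hematocrit) incubated with compound 72 h at 37 C, 5% CO2. Parasite DNA detected by SYBR Green after lysis, overnight at room temperature; normalised to 0.29 uM artemisinin and DMSO.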

[2] = tested on: TAB113; test: as above; conditions: P. falciparum in erythrocytes, SYBR Green DNA, 72 h; series mostly up to 28.7 µM
Method in brief: as §1

[3] = tested on: TAB165; test: as above; conditions: P. falciparum in erythrocytes, SYBR Green DNA, 72 h; series mostly up to 28.7 µM
Method in brief: as §1

[4] = tested on: KB-3-1; test: Cytotoxic Profiling of Annotated Libraries Using Quantitative High-Throughput Screening (AID 1296008); conditions: Five cell lines viability, CellTiter-Glo ATP luminescence, 48-72 h; max response: stronger effect = lower value
Method in brief: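 Cells exposed to compounds for 48 or 72 hr at 37 degrees Celsius. Viability read as ATP-coupled luminescence with CellTiter-Glo after 10 min at room temperature.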

[5] = tested on: TAB109; test: qHTS profiling for inhibitors of Plasmodium falciparum proliferation (AID 504749); also: potency is read from the fitted curve at half-maximal effect; conditions: P. falciparum in erythrocytes, SYBR Green DNA, 72 h; series mostly up to 28.7 µM
Method in brief: as §1

[6] = tested on: W2; test: as above; conditions: P. falciparum in erythrocytes, SYBR Green DNA, 72 h; series mostly up to 28.7 µM
Method in brief: as §1
Also: nearly all actives have a fitted effect of over 60% in size.

Structure (SMILES)	Potency [1]	Potency [2]	Potency [3]	max response [4]	Potency [5]	Potency [6]
CCOc1ccc2c3c1O[C@H]1[C@@H](O)C=C[C@H]4[C@@H](C2)N(C)CC[C@@]341	inactive	inactive	inactive	-8.27%	–	–
N#CN	inactive	inactive	inactive	-5.54%	inactive	inactive
CCC1(c2ccccc2)C(=O)NC(=O)NC1=O	inactive	inactive	inactive	3.43%	inactive	inactive
O=C(CCl)c1ccc(Oc2ccc(C(=O)CCl)cc2)cc1	inactive	inactive	inactive	0.148%	inactive	inactive
S=C=S	inactive	inactive	inactive	-1.39%	inactive	inactive
ClC1C(Cl)C(Cl)C(Cl)C(Cl)C1Cl (stereo not given)	inactive	inactive	inactive	2.37%	inactive	inactive
O=C(NCNC(=O)NC1C(=O)NC(=O)N1CO)NC1C(=O)NC(=O)N1CO (stereo not given)	inactive	inactive	inactive	2.87%	inactive	inactive
F/C(COc1ccc2c(c1)[nH]c1ccccc12)=C1/CN2CCC1CC2	10 µM (active)	–	4.47 µM (active)	-8.12%	7.94 µM (active)	1.51 µM (active)
C=CCN(C1=NCCN1)c1c(Cl)cccc1Cl	inactive	inactive	inactive	1.74%	inactive	inactive
N#CC1(N2CCCCC2)CCCCC1	inactive	inactive	inactive	9.38%	inactive	inactive
O=C(CS(=O)C(c1ccccc1)c1ccccc1)NO (stereo not given)	inactive	inactive	inactive	-1.93%	–	inactive
C/C(=C\c1csc(C)n1)[C@@H]1C[C@@H]2O[C@]2(C)CCC[C@H](C)[C@H](O)[C@@H](C)C(=O)C(C)(C)[C@@H](O)CC(=O)O1	0.005 µM (active)	0.0035 µM (active)	0.0022 µM (active)	-86.7%	0.0025 µM (active)	0.0013 µM (active)
Clc1ccccc1Cl	inactive	inactive	inactive	4.39%	inactive	inactive
O=C(O)C(Cl)(Cl)Cl	inactive	inactive	inactive	-15.3%	inactive	inactive
Clc1ccc(Cl)cc1	inactive	inactive	inactive	0.597%	inactive	inactive
CN1c2ccccc2C(NCCCCCCC(=O)O)c2ccc(Cl)cc2S1(=O)=O (stereo not given)	inactive	inactive	inactive	-15.2%	inactive	inactive
CCOC(=O)c1ccccc1C(=O)OCC	inactive	inactive	inactive	-4.85%	inactive	inactive
O=C(NC(=O)c1c(F)cccc1F)Nc1ccc(Cl)c(Oc2ncc(C(F)(F)F)cc2Cl)c1	inactive	inactive	–	-5.7%	inactive	inactive
[O]=[Cr](=[O])([OH])[O][Cr](=[O])(=[O])[OH]	inactive	inactive	inactive	-23.8% and 6.69%	inactive	inactive
CCC(C)(S(=O)(=O)CC)S(=O)(=O)CC	inactive	inactive	inactive	-12.7%	–	inactive
Clc1ccc(C2(Cn3cncn3)OCCO2)c(Cl)c1	inactive	inactive	inactive	4.69%	inactive	inactive
c1cc2c(c(NC3=NCCN3)c1)CCCC2	inactive	inactive	inactive	-8.19%	inactive	inactive
N#CC(C#N)=Cc1cc(O)c(O)c(O)c1	–	–	7.94 µM (active)	-23.8%	3.98 µM (active)	–

Structure (SMILES)	Potency [1]	Potency [2]	Potency [3]	max response [4]	Potency [5]	Potency [6]
ClC(Cl)(Cl)Cl	inactive	inactive	inactive	-1.06%	inactive	inactive
ClC=C(Cl)Cl	inactive	inactive	inactive	-14.2%	inactive	inactive
O=c1c2ccccc2[se]n1-c1ccccc1	–	11.2 µM (active)	–	-5.46%	–	–
O=C1CCO1	inactive	inactive	inactive	-17.3%	inactive	inactive
COCC(C)N(C(=O)CCl)c1c(C)csc1C (stereo not given)	inactive	inactive	inactive	-0.17%	inactive	inactive
O=C/C=C/c1ccccc1	inactive	inactive	inactive	17.4%	inactive	inactive
CCC(N)Cc1c[nH]c2ccccc12 (stereo not given)	inactive	inactive	inactive	3.31% and -1.82%	inactive	inactive
c1csc(C2(N3CCCCC3)CCCCC2)c1	inactive	inactive	inactive	5.46%	inactive	9.53 µM (active)
CCCCNCC(O)c1ccc(O)cc1 (stereo not given)	inactive	inactive	inactive	13.7%	inactive	inactive
O=Cc1ccco1	inactive	inactive	–	3.99%	inactive	inactive
CC(C)(C)c1cc(O)ccc1O	7.94 µM (active)	12.6 µM (active)	10 µM (active)	3.78% and 3.98%	4.47 µM (active)	1.69 µM (active) and 4.26 µM (active)
CCCC(C)(COC(N)=O)COC(=O)NC1CC1 (stereo not given)	inactive	inactive	inactive	-23.5%	–	inactive
CNC(C)C(O)c1ccc(O)cc1 (stereo not given)	inactive	inactive	inactive	-2.38% and -4.74%	inactive	inactive
CCOP(=O)(OCC)O/C(=C/Cl)c1ccc(Cl)cc1Cl	–	inactive	inactive	11.5%	inactive	–
CCCCCCCCOC(=O)c1ccccc1C(=O)OCCCCCCCC	inactive	inactive	inactive	-10%	inactive	inactive
CC[N+](C)(CC)CCOC(=O)C(O)(c1ccccc1)c1ccccc1	inactive	inactive	inactive	–	inactive	inactive
C[C@@H](Cc1ccccc1)NCCC(c1ccccc1)c1ccccc1	–	–	–	-4.5%	–	2.87 µM (active)
COC([CH2][Hg])CNC(=O)c1ccccc1OCC(=O)O (stereo not given)	inactive	inactive	inactive	–	–	inactive
O=[N+]([O-])c1ccc(F)c([N+](=O)[O-])c1	inactive	inactive	inactive	–	inactive	inactive
C=CCN1CC[C@]23c4c5ccc(O)c4O[C@H]2[C@@H](O)C=C[C@H]3[C@H]1C5	inactive	inactive	inactive	–	inactive	inactive
O[C@H]1[C@H]2[C@H](O)CCCN2C[C@H]1O	inactive	inactive	inactive	–	inactive	inactive
Cc1sc2ccccc2c1CC1=NCCN1	inactive	inactive	inactive	–	inactive	–
CC(=O)OC1CN2CCC1CC2 (stereo not given)	inactive	inactive	inactive	–	inactive	inactive

Structure (SMILES)	Potency [1]	Potency [2]	Potency [3]	max response [4]	Potency [5]	Potency [6]
CC(C)Nc1ccc(Nc2ccccc2)cc1	12.6 µM (active)	10 µM (active)	7.94 µM (active)	–	7.94 µM (active)	4.78 µM (active)
CN1CCCC(=C(c2cccs2)c2cccs2)C1	–	–	–	-14.6%	–	4.78 µM (active)
NCC(O)c1cccc(O)c1 (stereo not given)	inactive	inactive	inactive	–	inactive	inactive
C[N+]1(C)C2CCC1CC(OC(=O)c1c[nH]c3ccccc13)C2 (stereo not given)	inactive	inactive	inactive	–	inactive	inactive
CN1[C@@H]2CC[C@H]1CC(OC1c3ccccc3CCc3ccccc31)C2 (stereo not given in full)	–	inactive	3.98 µM (active)	1.95%	–	2.28 µM (active)
S=C(S)N1CCNCC1	inactive	inactive	inactive	–	inactive	inactive
[Cl-].[Cl-].[Hg+2]	–	–	–	–	–	9.53 µM (active)
CN1C2CCC1CC(OC(c1ccccc1)c1ccc(Cl)cc1)C2 (stereo not given)	11.2 µM (active)	7.94 µM (active)	5.01 µM (active)	–	7.08 µM (active)	2.39 µM (active)
O=CC=O	inactive	inactive	inactive	–	inactive	inactive
O=C1CC[C@@]2(O)C3Cc4ccc(O)c5c4C2(CCN3CC2CC2)[C@H]1O5 (stereo not given in full)	inactive	inactive	inactive	–	inactive	–
CC(C)(O)C1C2OC(=O)C1C1(O)CC3OC34C(=O)OC2C14C (stereo not given)	inactive	inactive	inactive	–	inactive	inactive
CC(C)CCON=O	inactive	inactive	inactive	–	inactive	inactive
COc1ccc2c(c1OC)C(=O)OC2C1c2cc3c(cc2CCN1C)OCO3 (stereo not given)	inactive	inactive	inactive	–	inactive	–
C[C@]12CCC(=O)C[C@@H]1CC[C@@H]1[C@@H]2CC[C@]2(C)[C@@H](O)CC[C@@H]12	inactive	inactive	inactive	–	inactive	inactive
C=CCN1CCC23c4c5ccc(O)c4O[C@H]2C(=O)CC[C@@]3(O)C1C5 (stereo not given in full)	inactive	inactive	inactive	–	inactive	inactive
c1ccc(C2(N3CCCC3)CCCCC2)cc1	–	–	12.6 µM (active)	–	7.94 µM (active)	7.57 µM (active)
CC(=O)O[C@H]1CC[C@H]2[C@@H]3CCC4=CC(=O)CCC4=C3C=C[C@]12C	inactive	inactive	inactive	–	inactive	inactive
COc1ccc(OC)c(C(O)C(C)N)c1 (stereo not given)	inactive	inactive	inactive	–	inactive	inactive
CCCN1CCCC2Cc3[nH]ncc3CC21 (stereo not given)	inactive	inactive	inactive	–	inactive	–
CCC1(c2ccccc2)C(=O)NC(=O)N(C)C1=O (stereo not given)	–	–	–	-7.5%	–	6.75 µM (active)
c1ccc2cc(CC3=NCCN3)ccc2c1	inactive	inactive	inactive	–	inactive	inactive

Source: PubChem BioAssay (NCATS)
